Here are results for 56 compounds from PubChem BioAssay AID504848 (National Center for Advancing Translational Sciences (NCATS), 2011).

Each structure is given as a SMILES string. Screen size: about 2,300 compounds; about 1,400 (61%) were called active. Inconclusive results (about 29%) are left out. Calls follow the shape of the dose curve; as a rule, active = well fitted inhibition curve with a large enough effect; inconclusive = small, poorly fitted or top-dose-only effect, or effect the other way; inactive = no such curve, though single readings can be large or run the other way. So high a share suggests a set chosen from earlier hits. Some of the results follow.
% is scaled to controls: 0 for no effect and ±100 for the full control effect; potency is read from the fitted curve at half-maximal effect.

The nature of the assay: Confirmation screen for delayed death inhibitors of the malarial parasite plastid, 96 hour incubation. Also: nearly all actives have a fitted effect of over 60% in size. As to conditions: P. falciparum luciferase growth in erythrocytes; series mostly up to 28.7 µM; activity change, negative = inhibition: at the top concentration. In a few lines: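 Two-generation (96 h, 37 C) exposure of P. falciparum carrying an integrated firefly luciferase reporter in erythrocytes, 0.1% parasitemia and 2% hematocrit final, Albumax-supplemented RPMI. Luminescence decrease measures growth inhibition.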
With `CN(C)S(=O)(=O)c1cccc(NC(=S)N/N=C/c2cc(Br)ccc2O)c1`, the Potency was 3.98 µM (active).

`COc1ccc(NC(=O)Cc2coc3cc(C)c(C(C)C)cc23)cc1S(=O)(=O)N1CCOCC1`: the Potency is 7.94 µM (active).

With `COc1ccccc1-n1nnnc1S(=O)(=O)Cc1ccc(Cl)cc1`, the Potency is 7.08 µM (active).

Regarding `O=C(O)c1ccccc1Nc1ccc([N+](=O)[O-])cc1`, the “activity change, negative = inhibition” value was 15.4% (inactive).

Take `NC(=O)CC(NC(=O)c1ccccc1)c1ccc(N2CCN(c3ccccc3)CC2)c([N+](=O)[O-])c1` (stereo unspecified): the Potency is 12.6 µM (active).

With `Cc1c(/C=N/NC(=O)c2cccs2)c2ccccc2n1Cc1ccccc1Cl`, the Potency was 3.16 µM (active).

For the compound `COc1ccc2c(C)c(CCC(=O)NC3CC3)c(=O)oc2c1C`, the Potency is 3.55 µM (active).

For `CCOC(=O)c1ccc(Nc2nc(=O)c3cccnc3s2)cc1`, the “activity change, negative = inhibition” value is 4.59% (inactive).

Regarding `COCCNC(=O)c1cccc(OC2CCN(Cc3ccc(C(C)C)cc3)CC2)c1`, the Potency is 11.2 µM (active).

With `Cc1ccc(Oc2nc3ccccn3c(=O)c2/C=C(\C#N)C(=O)NC2CCS(=O)(=O)C2)c(C)c1` (stereo unspecified), the Potency was 10 µM (active).

In the case of `Cn1nnnc1Sc1ncnc2scc(-c3cccc(F)c3)c12`, the Potency is 6.31 µM (active).

In the case of `CC(C)C[C@H](NC(=O)c1[nH]cnc1C(=O)N[C@@H](Cc1ccccc1)C(=O)OC(C)(C)C)C(=O)OC(C)(C)C`, the Potency is 6.31 µM (active).

As to `CC(=O)c1ccc(NC(=S)Nc2ccc3cn[nH]c3c2)cc1`, the “activity change, negative = inhibition” value was 0.644% (inactive).

`CCCc1cc(=O)oc2cc(OC(C)C(=O)NCc3ccccn3)c(Cl)cc12` (stereo unspecified): the Potency is 15.8 µM (active).

Take `Cc1cc(C)n2nc(C(=O)N/N=C/c3c4ccccc4cc4ccccc34)nc2n1`: the Potency was 4.47 µM (active).

Turning to `CCN(CC)CCC[C@H](C)Nc1c2ccc(Cl)cc2nc2ccc(OC)cc12`, the Potency is 0.224 µM (active).

As to `O[C@@H]1[C@@H](O)C=C2CCN3Cc4cc5c(cc4[C@H]1C23)OCO5` (stereo partly specified), the Potency is 1.58 µM (active).

As to `COc1ccc(-c2cc(C)no2)cc1S(=O)(=O)Nc1cccc(CN2CCCC2)c1`, the Potency was 12.6 µM (active).

For the compound `CCOC(=O)c1cc(-c2ccc(C)cc2)n(CCC(=O)NCCN(C)C)c1C`, the Potency is 10 µM (active).

On to `O=C(/C=C/c1ccc(Cl)c(Cl)c1)NCCCn1ccnc1`, for which the Potency is 12.6 µM (active).

For `COc1cc2cc(CN(Cc3cccs3)C(=S)Nc3ccc(C)cc3)c(=O)[nH]c2cc1OC`, the Potency is 10 µM (active).

Consider `CCC(=O)Nc1ccc2c(c1)ncn2-c1ccccc1OC`, for which the Potency is 11.2 µM (active).

Turning to `N#C/C(=C\c1coc2ccccc2c1=O)C(N)=S`, the Potency is 11.2 µM (active).

In the case of `Cc1ccc(-c2cc(=O)c3ccc(F)cc3[nH]2)cc1`, the Potency was 3.98 µM (active).

Take `Cc1cc(=O)oc2c1ccc1oc(/C(=N/O)c3ccccc3)c(C)c12`: the Potency was 4.47 µM (active).

As to `CC(=O)Nc1ccc(NC(=O)c2ccc(C3SCC(=O)N3CCc3ccccc3)cc2)cc1` (stereo unspecified), the Potency is 12.6 µM (active).

Regarding `O=C(/C=C/Sc1ccccc1)c1ccccc1`, the Potency was 11.2 µM (active).

Consider `CC(=O)N1/C(=C/c2ccc(N(C)C)cc2)C(=O)c2ccccc21`, for which the Potency is 0.282 µM (active).

As to `Cc1cccc[n+]1CC(=O)Nc1ccc([N+](=O)[O-])cc1`, the Potency is 12.6 µM (active).

For `Fc1ccc2cnc(-c3ccccc3)c(-c3ccc(C(F)(F)F)cc3)c2c1`, the Potency was 14.1 µM (active).

For `O=C(NC1CC1)C1=C[C@@H](C2CCCCC2)C[C@@H](OCc2ccc(CO)cc2)O1`, the Potency was 10 µM (active).

In the case of `O=C(C#Cc1ccccc1)Nc1ccccc1F`, the Potency was 12.6 µM (active).

For the compound `Cc1cccc(C)c1OCc1cc(C(=O)N(C)Cc2nc3ccccc3[nH]2)no1`, the Potency is 14.1 µM (active).

`O=C(NCc1ccccc1)C1=C[C@@H](c2coc3ccccc3c2=O)C[C@@H](OCc2ccc(CO)cc2)O1`: the Potency was 7.08 µM (active).

On to `O=C(Nc1nnc(SCc2ccc(F)cc2)s1)c1ccccn1`, for which the Potency is 2.82 µM (active).

With `CCOc1ccc(-c2cc(C(=O)N/N=C(\C)c3cccnc3)c3ccccc3n2)c(OCC)c1`, the Potency is 14.1 µM (active).

`COc1ccccc1Nc1nnc(SCC(=O)N2CCCC2)s1`: the Potency was 2.51 µM (active).

For `CCOc1ccc(S(=O)(=O)N2CCCC(C(=O)NC3CC3)C2)cc1Cl` (stereo unspecified), the Potency was 10 µM (active).

As for `COCCNC(=O)c1cccc(OC2CCN(Cc3cccc(SC)c3)CC2)c1`, the Potency is 12.6 µM (active).

Turning to `Cc1ccc(S(=O)(=O)N2CCN(C(=O)CCc3c[nH]c4ccccc34)CC2)c(C)c1`, the Potency is 14.1 µM (active).

For the compound `CCC(=O)N1CCc2cc(S(=O)(=O)N3CCCCCC3)ccc21`, the Potency is 12.6 µM (active).

With `C#CCn1c(S(=O)(=O)Cc2ccc(F)cc2)nc(-c2ccccc2)c1-c1ccccc1`, the Potency is 12.6 µM (active).

`Cc1c(C#N)c(NC(=O)CCl)n(Cc2ccccc2)c1C`: the Potency is 4.47 µM (active).

Consider `COc1ccc(NC(=O)NC2CCCCCCC2)c(OC)c1`, for which the Potency is 11.2 µM (active).

In the case of `CC(=O)N1CCSc2ccc(S(=O)(=O)Nc3ccc(C)cc3)cc21`, the Potency was 12.6 µM (active).

Consider `COc1ccc(C(C)=O)cc1CSc1nc2ccccc2c(=O)n1-c1ccccc1C`, for which the Potency was 7.94 µM (active).

Consider `CCCCN(CCCNC(=O)C1CCN(C(=O)c2cc3sccc3n2C)CC1)Cc1ccccc1`, for which the Potency was 0.562 µM (active).

As to `Cc1csc(NC(=O)Cc2coc3cc(C)c(C(C)C)cc23)n1`, the Potency is 12.6 µM (active).

As for `Cn1nc(C(F)(F)F)c(C(=O)Nc2ccc(F)cc2F)c1Sc1ccc(C(F)(F)F)cc1`, the Potency was 7.94 µM (active).

As for `O=C(N/N=C/c1ccc([N+](=O)[O-])cc1)c1cccc(N2CCCC2=O)c1`, the Potency was 10 µM (active).

With `CCc1c(C(=O)NC2CCCc3ccccc32)[nH]c(C)c1C(C)=O` (stereo unspecified), the “activity change, negative = inhibition” value is -14.9% (inactive).

For `CCN(CC)c1ccc(/C=N/Nc2nc3ccccc3[nH]2)cc1`, the Potency was 2.51 µM (active).

Turning to `CC1CCN(CCCNS(=O)(=O)c2cc(Br)cc3c2N(C(=O)C2CC2)CC3)CC1`, the Potency is 12.6 µM (active).

`COc1ccc(NC(=O)N2CCCc3cc(C)ccc32)c(OC)c1`: the Potency is 12.6 µM (active).

With `Cc1oc(-c2ccccc2Cl)nc1Cn1cccc1C1=NC(c2ccccc2)CO1` (stereo unspecified), the Potency is 12.6 µM (active).

With `O=C(/C=C/c1ccccc1Cl)c1ccc(O)cc1`, the Potency is 10 µM (active).
